Source: PubChem BioAssay (NCATS)
Inconclusive results are not listed. A number with no mark means an inactive call. Calls of active or inactive are those of the source. Calls come from the whole dose curve.

These compounds were tested against Vitamin D3 receptor (Homo sapiens) (UniProt P11473) (assay: qHTS assay for small molecule agonists of vitamin D receptor signaling (AID 588543;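 note: 0% = DMSO basal and 100% = reference agonist control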)). Details: HEK293T VDR-UAS-bla, beta-lactamase ratio, 16 h; series mostly up to 76.8 µM; activation: at the top concentration.
Chain of Vitamin D3 receptor (Homo sapiens) (P11473 whole entry, looked up): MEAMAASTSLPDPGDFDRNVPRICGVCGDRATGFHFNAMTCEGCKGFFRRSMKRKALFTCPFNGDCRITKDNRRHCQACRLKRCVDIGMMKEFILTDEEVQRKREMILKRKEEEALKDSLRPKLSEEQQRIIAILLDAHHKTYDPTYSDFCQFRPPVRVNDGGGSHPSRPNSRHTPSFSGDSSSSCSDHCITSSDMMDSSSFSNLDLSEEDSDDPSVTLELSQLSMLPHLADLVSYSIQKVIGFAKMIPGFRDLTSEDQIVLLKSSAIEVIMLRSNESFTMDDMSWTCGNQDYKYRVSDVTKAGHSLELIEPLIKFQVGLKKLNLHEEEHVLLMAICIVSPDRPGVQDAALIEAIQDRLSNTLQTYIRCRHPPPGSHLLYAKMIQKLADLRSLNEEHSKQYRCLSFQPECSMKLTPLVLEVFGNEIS
Outline: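 VDR-UAS-bla HEK293T cells, 2000/well, 2% charcoal-stripped FBS; compound titration 16 h at 37 C; CCF4 beta-lactamase ratio read. Normalized to 50 nM 1-alpha,25-dihydroxyvitamin D3 (100%) and DMSO; Hill fit gives EC50, efficacy.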

Row | Structure (SMILES) | activation [%] | outcome
1 | Brc1ccccc1 | -0.484 | 
2 | CCOP(=S)(OCC)SCSC(C)(C)C |  | inactive
3 | C=C(C)C#N |  | inactive
4 | CCSC(=O)Cl | 1.17 | 
5 | Cc1cccc([N+](=O)[O-])c1 |  | inactive
6 | C=C(C)C(=O)OCC1CO1 (configuration not stated) | -2.29 | 
7 | Cc1ccc([N+](=O)[O-])cc1C |  | inactive
8 | O=[N+]([O-])c1ccc(Cl)c(Cl)c1 | -0.45 | 
9 | C=CC(=C)C | 4.28 | 
10 | Cc1ccc2ccccc2c1 | 1.91 | 
11 | Nc1ccccc1Cl | -2.38 | 
12 | Clc1ccc2ccccc2c1 | 6.78 | 
13 | [O-][Br+2]([O-])O |  | inactive
14 | Clc1nc(Cl)nc(Nc2ccccc2Cl)n1 |  | inactive
15 | OCC1CO1 (configuration not stated) |  | inactive
16 | C=CCOC(=O)c1ccccc1N | 1.19 | 

Row | Structure (SMILES) | activation [%] | outcome
17 | C=CC(N)=O |  | inactive
18 | CC(C)(c1ccccc1)c1ccc(O)cc1 |  | inactive
19 | CCN(CC)c1ccccc1 | 1.84 | 
20 | S=C=Nc1cccc2ccccc12 | 0.338 | 
21 | N#CCCCl |  | inactive
22 | O=NN(CCO)CCO | 0.697 | 
23 | C=CCOC(C)=O | 0.28 | 
24 | CCCC(=O)Cl | 0.661 | 
25 | NC(=S)Nc1ccccc1 |  | inactive
26 | O=C(Cl)/C=C/C(=O)Cl | 6.01 | 
27 | ClCBr | 2.68 | 
28 | c1nc[nH]n1 | -2.83 | 
29 | c1ccc2c(c1)CCCC2 | 1.55 | 
30 | CCCSC(=O)Cl | 0.561 | 
31 | C1CCC2CCCCC2C1 (configuration not stated) | 4.16 | 
32 | CC(O)CCl (configuration not stated) |  | inactive
